nsP2pro inh = blocks chikungunya virus nsP2 protease peptide cleavage | Potency, µM (top dose mostly 24.9 µM), for inactives: at the highest dose activity change, negative = inhibition, most hits filed as inhibitors | hit rate 1.1% among 31,000 | FRET peptide cleavage, nsP2pro, fluorescence 1 h | AID 1964107 | Q8JUX6; also: nearly all actives have a fitted effect of over 60% in size
Target sequence (Q8JUX6 whole entry, looked up): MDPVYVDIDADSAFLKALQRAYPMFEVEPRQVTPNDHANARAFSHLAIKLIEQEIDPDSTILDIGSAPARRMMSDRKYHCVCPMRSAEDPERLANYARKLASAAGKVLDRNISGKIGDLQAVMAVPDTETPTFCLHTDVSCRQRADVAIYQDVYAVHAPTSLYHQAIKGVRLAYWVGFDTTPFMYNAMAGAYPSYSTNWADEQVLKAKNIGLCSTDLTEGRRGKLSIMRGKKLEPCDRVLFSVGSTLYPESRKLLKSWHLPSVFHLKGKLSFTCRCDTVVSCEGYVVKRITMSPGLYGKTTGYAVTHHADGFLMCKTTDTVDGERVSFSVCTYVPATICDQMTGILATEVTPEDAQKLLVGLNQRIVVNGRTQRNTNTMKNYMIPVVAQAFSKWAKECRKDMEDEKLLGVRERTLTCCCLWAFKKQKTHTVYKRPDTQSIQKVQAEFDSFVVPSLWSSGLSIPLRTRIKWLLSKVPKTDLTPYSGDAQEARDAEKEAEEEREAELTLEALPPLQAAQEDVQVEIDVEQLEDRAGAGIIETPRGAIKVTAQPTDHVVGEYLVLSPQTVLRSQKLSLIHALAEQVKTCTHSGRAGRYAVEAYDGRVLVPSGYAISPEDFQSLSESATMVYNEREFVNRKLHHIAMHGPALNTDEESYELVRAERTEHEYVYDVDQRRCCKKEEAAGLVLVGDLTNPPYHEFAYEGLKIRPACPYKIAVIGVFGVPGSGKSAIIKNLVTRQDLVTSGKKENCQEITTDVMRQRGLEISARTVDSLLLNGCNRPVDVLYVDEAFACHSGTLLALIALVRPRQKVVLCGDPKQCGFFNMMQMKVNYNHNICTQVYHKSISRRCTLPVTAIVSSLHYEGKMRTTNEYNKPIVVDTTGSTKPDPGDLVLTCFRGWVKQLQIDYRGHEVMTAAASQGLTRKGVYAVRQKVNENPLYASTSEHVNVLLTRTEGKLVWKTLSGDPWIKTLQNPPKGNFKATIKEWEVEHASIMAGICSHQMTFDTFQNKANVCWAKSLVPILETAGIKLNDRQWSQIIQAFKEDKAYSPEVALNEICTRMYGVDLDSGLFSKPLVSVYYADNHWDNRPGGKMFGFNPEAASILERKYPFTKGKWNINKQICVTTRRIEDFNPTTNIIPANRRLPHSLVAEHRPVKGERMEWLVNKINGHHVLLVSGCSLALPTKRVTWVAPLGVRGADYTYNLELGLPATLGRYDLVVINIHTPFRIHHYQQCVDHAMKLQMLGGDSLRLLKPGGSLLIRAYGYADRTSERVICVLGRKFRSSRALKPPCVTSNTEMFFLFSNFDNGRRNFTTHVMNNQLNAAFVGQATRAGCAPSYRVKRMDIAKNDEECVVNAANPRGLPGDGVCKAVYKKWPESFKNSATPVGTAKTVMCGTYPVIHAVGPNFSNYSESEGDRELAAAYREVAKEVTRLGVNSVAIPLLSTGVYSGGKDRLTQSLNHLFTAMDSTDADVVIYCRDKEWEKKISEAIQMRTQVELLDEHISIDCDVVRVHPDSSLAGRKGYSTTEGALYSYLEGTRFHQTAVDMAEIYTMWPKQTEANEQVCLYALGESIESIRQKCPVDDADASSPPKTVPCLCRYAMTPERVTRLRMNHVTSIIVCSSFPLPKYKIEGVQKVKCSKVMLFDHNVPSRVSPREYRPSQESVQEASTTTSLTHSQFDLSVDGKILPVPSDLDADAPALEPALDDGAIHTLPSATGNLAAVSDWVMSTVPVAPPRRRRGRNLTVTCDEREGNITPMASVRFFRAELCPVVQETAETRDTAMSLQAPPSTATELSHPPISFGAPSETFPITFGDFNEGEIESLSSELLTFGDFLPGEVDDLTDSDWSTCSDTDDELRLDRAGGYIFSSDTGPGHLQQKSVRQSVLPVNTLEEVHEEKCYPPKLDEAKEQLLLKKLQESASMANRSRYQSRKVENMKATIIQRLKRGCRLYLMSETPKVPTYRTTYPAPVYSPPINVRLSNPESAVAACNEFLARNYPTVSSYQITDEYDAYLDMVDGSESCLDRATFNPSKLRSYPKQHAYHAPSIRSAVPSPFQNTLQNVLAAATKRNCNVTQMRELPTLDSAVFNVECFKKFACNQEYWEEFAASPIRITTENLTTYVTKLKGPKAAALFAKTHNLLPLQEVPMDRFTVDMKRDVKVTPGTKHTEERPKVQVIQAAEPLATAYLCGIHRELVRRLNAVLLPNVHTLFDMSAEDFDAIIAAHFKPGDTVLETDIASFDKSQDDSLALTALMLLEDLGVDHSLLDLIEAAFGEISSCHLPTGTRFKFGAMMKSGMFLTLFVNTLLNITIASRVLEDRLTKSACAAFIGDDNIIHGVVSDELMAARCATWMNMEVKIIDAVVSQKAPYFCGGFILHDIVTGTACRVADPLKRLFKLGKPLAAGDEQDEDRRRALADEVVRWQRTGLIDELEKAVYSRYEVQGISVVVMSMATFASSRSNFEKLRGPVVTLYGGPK
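Purified recombinant nsP2pro (150 nM final) in 10 mM Tris-HCl pH 8.0 with 0.01% Tween 20 was preincubated 15 min at room temperature with compound (7 concentrations, up to 25 uM). FRET peptide 2 substrate (2.5 uM final) was then added; fluorescence was read after 1 h.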
nsP2 cell sec = secondary cell-based test for CHIKV nsP2 protease inhibitors | cell-based CHIKV nsP2 protease reporter assay | shares compounds with nsP2pro inh | Potency, µM (highest dose often 51.1 µM), inactives show at the top dose activity change, negative = inhibition, actives largely listed as inhibitors | hit rate 10% among 450; also: nearly all actives have a fitted effect of over 70% in size
NSP2 full ctr = full-length CHIKV NSP2 protease inhibition, selectivity | AID 1964101 | Full-length CHIKV NSP2 protease enzymatic counterscreen | shares compounds with nsP2pro inh | Potency, µM (top dose mostly 50.7 µM), without a hit: top-dose activity change, negative = inhibition, hits mostly inhibitors | hit rate 39% among 410; also: nearly all actives have a fitted effect of over 65% in size
Furin counter = selectivity counter-screen for CHIKV nsP2 protease inhibitors: human furin. shares compounds with nsP2pro inh. Recombinant human furin enzymatic counterscreen, fluorogenic substrate. Potency, µM (doses to about 50.6 µM), for inactives: at the highest dose activity change, negative = inhibition, usual class: inhibitors. hit rate 6% among 410. AID 1964102
nsP2 NS23 pep = blocks CHIKV nsP2 protease cleavage of endogenous NS2/3 peptide | Potency, µM (series often up to 51 µM), for inactives: at the top dose activity change, negative = inhibition, hits mostly inhibitors | hit rate 34% among 410 | shares compounds with nsP2pro inh | Purified CHIKV nsP2 protease, endogenous NS2/3 peptide cleavage; also: nearly all actives have a fitted effect of over 55% in size
Papain counter = papain protease inhibition, counterscreen for nsP2pro inhibitors | shares compounds with nsP2pro inh | purified papain protease activity, enzymatic inhibition | Potency, µM (titrated, usually from 51 µM), without a hit: at the highest dose activity change, negative = inhibition, actives largely listed as inhibitors | hit rate 5% among 410
nsP2pro confirm = CHIKV nsP2 protease inhibition, confirmatory qHTS; CHIKV nsP2 protease enzymatic activity, qHTS; Potency, µM (series often up to 25.5 µM), without a hit: top-dose activity change, negative = inhibition, actives largely listed as inhibitors; hit rate 43% among 410; shares compounds with nsP2pro inh; also: nearly all actives have a fitted effect of over 75% in size
HCV NS3 4A cs = selectivity counter-screen for CHIKV nsP2 protease inhibitors: HCV NS3/4A | hit rate 20% among 410 | HCV NS3/4A protease biochemical counterscreen | Potency, µM (series often up to 50.9 µM), usual class: inhibitors | shares compounds with nsP2pro inh; also: nearly all actives have a fitted effect of over 55% in size
Numbers without * were called inactive; [ ] = dose if it differs, or a comment. The full list was thinned out, with hits kept by preference. Calls follow the shape of the full dose curve. % is scaled to controls: 0 for no effect and ±100 for the full control effect; potency is read from the fitted curve at half-maximal effect.

Results for CCCCCOc1ccc(-c2ccc(-c3ccc(C(=O)NC4CC(O)C(O)NC(=O)C5C(O)C(C)CN5C(=O)C(C(C)O)NC(=O)C(C(O)C(O)c5ccc(O)cc5)NC(=O)C5CC(O)CN5C(=O)C(C(C)O)NC4=O)cc3)cc2)cc1 (stereo unspecified) ?
nsP2pro inh: inactive

How did CN(Cc1ccccc1)C(=O)c1ccc(S(=O)(=O)Nc2ccccc2)cc1 do in these assays?
nsP2pro inh: -1%

What do the screens show for `O=C(c1cc(Cl)c(O)c(Cl)c1)N1CS(=O)(=O)c2ccccc21`?
nsP2pro inh: -7%

How did COC[C@@H]1CN(S(=O)(=O)c2c(C)noc2C)C[C@H]1c1ccncc1 do in these assays?
nsP2pro inh: -3%

What do the screens show for `CCCn1cc(-c2ccnc(NC3CCN(Cc4cccnc4)CC3)n2)c(C)n1`?
nsP2pro inh: inactive

Results for CCOC(=O)Cn1cccc1-c1nc(-c2ccc(OC)cc2)c(-c2ccc(OC)cc2)s1 ?
nsP2pro inh: 6.2µM*; nsP2 cell sec: -5%; NSP2 full ctr: inconclusive; Furin counter: -10%; nsP2 NS23 pep: -3%; Papain counter: 7%; nsP2pro confirm: 10%; HCV NS3 4A cs: inactive

How did CC(C)(C)OC(=O)N1CCN(c2ccc(NCc3occc3-c3ccc(C#N)cc3)cc2)CC1 do in these assays?
nsP2pro inh: inactive

Results for CCOC(=O)CSc1nc2ccc(NC(=O)c3ccc(Cl)cc3)cc2s1 ?
nsP2pro inh: inconclusive; nsP2 cell sec: -7%

Results for CN1CCCCCC(O)c2cc(C(=O)N3CCN(c4ccc(F)cc4)CC3)ccc21 (stereo unspecified) ?
nsP2pro inh: -16%

How did Cc1c(C(=O)NCC2CCCO2)[nH]c2c1C(=O)CC(c1ccco1)C2 (stereo unspecified) do in these assays?
nsP2pro inh: -22%

What do the screens show for `O=C(c1ccccn1)N1C[C@@H]2C[C@H](C1)c1ccc(NS(=O)(=O)c3cccc(F)c3)c(=O)n1C2`?
nsP2pro inh: -6%

How did O=C1CCCC2=C1C(c1[nH]ncc1Cl)NC(=NCc1ccco1)N2 (stereo unspecified) do in these assays?
nsP2pro inh: -2%

What do the screens show for `C/C=C(/C)C1C=CC2CC(C)CC(C)C2C1/C(O)=C1\C(=O)NC(CC(C)(O)C(=O)O)C1=O` (stereo unspecified)?
nsP2pro inh: -14%[10 µM]

Results for CC(=O)OC[C@H]1O[C@@H](n2cnc(N)nc2=O)[C@H](OC(C)=O)[C@@H]1OC(C)=O ?
nsP2pro inh: 3%

How did Cc1cc(C)nc(NC(=S)N2CCN(S(=O)(=O)c3cccc(C(F)(F)F)c3)CC2)c1 do in these assays?
nsP2pro inh: -4%

Results for CC(C)(C)c1cc(O)c(CN)c(C(C)(C)C)c1 ?
nsP2pro inh: -6%

Results for CC(=O)c1cccc(NC(=O)NC[C@H]2C[C@@H]3CCN2C[C@@H]3c2cc(-c3ccc(F)cc3)nc(C)n2)c1 ?
nsP2pro inh: inactive

How did CCCCC1(CCCC)CN(c2ccccc2)c2cc(SC)c(OCC(=O)N[C@@H](C(=O)N[C@@H](CC)C(=O)O)c3ccc(O)cc3)cc2S(=O)(=O)N1 do in these assays?
nsP2pro inh: 196%

Results for CN1CCC(C(=O)c2cccc(NC(=O)c3c(F)cc(F)cc3F)n2)CC1 ?
nsP2pro inh: -15%

What do the screens show for `COc1ccc(C(=O)NCC(c2cccnc2)N2CCN(c3ccccc3)CC2)cc1` (stereo unspecified)?
nsP2pro inh: -10%

How did CCCOC(=O)c1ccccc1 do in these assays?
nsP2pro inh: -4%

What do the screens show for `C=CC(=O)N1CCN(c2nc(=O)n(-c3c(C)ccnc3C(C)C)c3nc(-c4c(O)cccc4F)c(F)cc23)[C@@H](C)C1`?
nsP2pro inh: -1%

How did O=C(Nc1ccc2c(c1)N(C1CCCC1)C(=O)c1ccccc1S2)c1ccccc1F do in these assays?
nsP2pro inh: -16%

How did COCC1CN(C)CC12CCN(Cc1cccnc1)CC2 (stereo unspecified) do in these assays?
nsP2pro inh: 4%

What do the screens show for `N#Cc1ccc(-c2ccc(CNc3ccc(N4CCOCC4)cc3)o2)cc1`?
nsP2pro inh: -20%

Results for COc1cccc(NS(=O)(=O)c2ccc(NCc3cccc(OC)c3O)cc2)c1 ?
nsP2pro inh: inactive

Results for O=C(Nc1ccccc1F)N[C@H]1N=C(c2ccccc2)c2ccccc2NC1=O ?
nsP2pro inh: -14%

Results for CC(C)CC(=O)N1[C@@H](c2ccco2)[C@@H](C(=O)O)C[C@]12CCCCNC2=O ?
nsP2pro inh: inconclusive; nsP2 cell sec: 4%

Results for C=C1C(OC(C)=O)C(=O)C2C(C)(C)C(OC(C)=O)CCC2(C)C1CC(OC(C)=O)/C(C)=C/COC(C)=O (stereo unspecified) ?
nsP2pro inh: -3%[10 µM]

What do the screens show for `COc1ccc(CN2C(=O)c3ccccc3NC2c2ccc(OC)c(COc3c(C)cc(NC(C)=O)cc3C)c2)cc1` (stereo unspecified)?
nsP2pro inh: -3%

Results for CCOc1ccc(S(=O)(=O)N2CCN(c3ccc(Cl)c(Cl)c3)CC2)c2ccccc12 ?
nsP2pro inh: -22%

What do the screens show for `CO[C@H]1/C=C/[C@@](C)(O)/C=C/C(=O)O[C@H](C)[C@@H](C)CC/C=C/1C`?
nsP2pro inh: 0%

How did O=C(Cc1ccc(Cl)c(Cl)c1)Nc1ccc([S+](=O)([O-])Nc2ncn[nH]2)cc1 do in these assays?
nsP2pro inh: 1%

Results for Cc1cc(C)nc(NC(=S)N2CCN(c3cccc(C(=O)O)c3)CC2)c1 ?
nsP2pro inh: -18%

What do the screens show for `OCc1ccc(-c2ccc3ncnc(NCCc4cnc[nH]4)c3c2)o1`?
nsP2pro inh: 1.1µM*; nsP2 cell sec: 21µM*; NSP2 full ctr: 2%; Furin counter: -6%; nsP2 NS23 pep: 2%; Papain counter: 7%; nsP2pro confirm: 82%; HCV NS3 4A cs: 10µM*

How did Nc1ccc(CNc2ccc([S+](=O)([O-])Nc3nccs3)cc2)c(O)c1 do in these assays?
nsP2pro inh: inactive

How did O=C(OC1C[C@@H]2CC3C[C@@H](C1)N2CC3=O)c1c[nH]c2ccccc12 (stereo partly specified) do in these assays?
nsP2pro inh: -10%

What do the screens show for `CC(C)C(=O)N1CCC2(CCC(=O)N(CC3CC3)CC2)CC1`?
nsP2pro inh: -6%

How did CC[C@H]1CN2CC[C@H]1C[C@@H]2CNCc1ccc(-c2ccccc2)cc1 do in these assays?
nsP2pro inh: inactive

Compound activity as filed in PubChem BioAssay.
